Hits are enriched below; roughly 0.77% of the tested compounds scored in any of these assays.
Vif-APOBEC3F blk = inhibitors of Vif-A3F interaction | Potency, µM (top dose mostly 46.1 µM), inactives show at the top dose activity, negative = active | 390,000 tested, 0.2% active | HeLa A3F-eYFP + Vif (tagged APOBEC3F with the HIV-1 protein that degrades it), YFP fluorescence increase; note: potency is the fitted concentration of half-maximal effect; % of control where 0% means no effect; nearly all actives have a fitted effect of over 65% in size
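Fluorescence increase (Ex 488/Em 500-530) after overnight compound treatment at 37 deg C flags inhibition of Vif-driven A3F-eYFP loss in stable HeLa A3F-eYFP/Vif cells seeded overnight beforehand.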
KAT2A inh = inhibitors of human GCN5L2 histone acetyltransferase | Q92830 | GCN5L2 HAT assay, ThioGlo1 CoA-SH fluorescence | Potency, µM (doses to about 58.9 µM), inactives show at the highest dose activity change, negative = inhibition, actives largely listed as inhibitors | 390,000 tested, 0.21% active | AID 504327; note: potency is the fitted concentration of half-maximal effect; % is set by controls: 0 for no effect and ±100 for the full control effect
Target sequence (Q92830 whole entry, looked up): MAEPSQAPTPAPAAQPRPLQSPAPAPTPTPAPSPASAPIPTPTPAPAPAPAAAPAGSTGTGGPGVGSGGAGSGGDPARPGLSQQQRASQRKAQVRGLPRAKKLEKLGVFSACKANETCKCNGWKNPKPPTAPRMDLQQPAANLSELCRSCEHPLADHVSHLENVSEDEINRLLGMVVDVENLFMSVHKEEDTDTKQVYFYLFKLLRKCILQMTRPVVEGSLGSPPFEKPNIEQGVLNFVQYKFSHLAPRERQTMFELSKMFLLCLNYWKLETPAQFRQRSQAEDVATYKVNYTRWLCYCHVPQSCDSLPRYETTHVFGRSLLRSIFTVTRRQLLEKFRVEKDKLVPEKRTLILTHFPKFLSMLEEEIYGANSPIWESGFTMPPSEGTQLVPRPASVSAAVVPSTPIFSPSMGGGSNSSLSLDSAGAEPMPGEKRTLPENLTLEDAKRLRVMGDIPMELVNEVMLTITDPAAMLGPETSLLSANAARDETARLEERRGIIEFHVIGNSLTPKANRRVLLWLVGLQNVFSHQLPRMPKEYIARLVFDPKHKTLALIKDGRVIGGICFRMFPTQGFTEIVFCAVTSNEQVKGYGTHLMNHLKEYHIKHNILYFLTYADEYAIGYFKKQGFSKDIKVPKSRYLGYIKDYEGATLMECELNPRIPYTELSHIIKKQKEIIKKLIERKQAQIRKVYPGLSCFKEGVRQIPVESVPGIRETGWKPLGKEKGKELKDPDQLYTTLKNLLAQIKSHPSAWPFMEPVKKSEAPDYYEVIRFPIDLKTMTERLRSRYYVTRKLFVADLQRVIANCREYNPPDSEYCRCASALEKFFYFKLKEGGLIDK
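qHTS, 1536-well. 20nM enzyme, pH 7.5 HEPES/EDTA/Tween-20 buffer; 15 min compound preinc., RT. Start: 75uM H3(1-25), 70uM AcCoA, 50uM ThioGlo1. Read Ex340/Em540 at t=0 (autofluorescence flag) and t=20 min.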
IL2 activator = activators of IL-2. IL-2 activation reporter assay, cell-based qHTS; stimulated with anti-CD3/CD4/CD28 beads; in transgenic mouse T cells. activation, % (series mostly up to about 46 µM). 360,000 tested, 0.065% active. AID 652025; in the data active = activation above about 50%; inconclusive = mostly about 30% to 49%; note: 0% is about no effect
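EGFP and DsRed fluorescence is measured by plate cytometry in unstimulated transgenic mouse T cells exposed to compound for 60 minutes, then stimulated 18 hours at 37 degrees C with anti-CD3/anti-CD4 beads plus anti-CD28.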
Vif-APOBEC3G blk = blocks the Vif interaction with human APOBEC3G | Q9HC16 | HeLa A3G-eYFP + Vif (tagged APOBEC3G with the HIV-1 protein that degrades it), YFP fluorescence, overnight | Potency, µM (highest dose often 46.1 µM), without a hit: at the highest dose activity, negative = active, hits mostly inhibitors | 410,000 tested, 0.076% active; note: potency is the fitted concentration of half-maximal effect; % is set by controls: 0 for no effect and ±100 for the full control effect; nearly all actives have a fitted effect of over 60% in size
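Read-out is eYFP fluorescence (Ex 488/Em 500-530) from Vif-expressing HeLa A3G-eYFP cells; more signal means A3G escaped Vif-mediated degradation. Cells plated overnight, compound pinned in, incubated overnight at 37 deg C.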
GoLoco inh red = blocks human Gai1 binding to RGS12 GoLoco peptide, red readout. Potency, µM (titrated, usually from 61.6 µM), inactives show top-dose activity, negative = inhibition, most hits filed as inhibitors. 230,000 tested, 0.44% active. Gai1:RGS12 GoLoco peptide FP, rhodamine, 10 min. P63096; active = well fitted inhibition curve with a large enough effect, not every such curve was filed as active; inactive = no such curve, though single readings can be large or run the other way; note: potency is the fitted concentration of half-maximal effect; % is set by controls: 0 for no effect and ±100 for the full control effect; nearly all actives have a fitted effect of over 30% in size
PKM2 activator = activators of human pyruvate kinase M2; P14618; Potency, µM (highest dose often 57.5 µM), for inactives: at the top dose activation, most hits filed as activators; purified PKM2, Kinase-Glo ATP luminescence, activation; response scale: 0% is enzyme alone, no compound; 260,000 tested, 0.34% active; AID 1631; note: potency is the fitted concentration of half-maximal effect; % is set by controls: 0 for no effect and ±100 for the full control effect; nearly all actives have a fitted effect of over 55% in size
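Kinase-Glo luminescence reports ATP generated from ADP (0.1 mM) and PEP (0.5 mM) by purified hPK-M2 after 1 h at room temperature, pH 7.2 imidazole buffer; intermediate enzyme activity allows detecting inhibitors and activators.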
Starred values were filed as active, the others as inactive; i = inactive; u = inconclusive; x = no result shown; [ ] = another dose, or the depositor's remark. Unless noted, calls come from the whole dose curve; as a rule, active = well fitted curve in the direction sought with a large enough effect; inconclusive = small, poorly fitted or top-dose-only effect, or another doubt; inactive = no such curve, though single readings can be large; an effect the other way counts as inactive or inconclusive.

SMILES	Vif-APOBEC3F blk	KAT2A inh	IL2 activator	Vif-APOBEC3G blk	GoLoco inh red	PKM2 activator
Cc1cc(O)c(C=O)c2c1C(=O)Oc1c(CO)c(O)c3c(c1O2)C(O)OC3=O (centres undefined)	-2%	16µM*	0	0%	11µM*	-7%
O=C(Nc1ccc(N2CCOCC2)cc1)c1cccc2ccccc12	-2%	-2%	-1	10µM*	x	-5%
O=C(C(=O)N1CCc2ccccc2C1)c1cn(CC(=O)N2CCCC2)c2ccccc12	20%	-1%	-4	4%	6%	-1%
COc1ccc(C(OC(=O)c2ccco2)C(=O)NCc2ccc(C)cc2)cc1 (centres undefined)	x	-17%	-1	1%	-5%	0%
COc1ccc(C2Nc3ccccc3C(=O)N2Cc2ccco2)cc1COc1ccc(F)cc1 (centres undefined)	-21%	4%	-1	-1%	65%	14µM*
Cc1cc(O)c(C=O)c2c1C(=O)Oc1c(COC(=O)/C=C/C(=O)O)c(O)c(C(=O)O)c(C)c1O2	x	20µM*	x	x	-15%	x
Cc1cn(C2OC(COC(=O)c3ccccc3)C(O)C2Cl)c(=O)[nH]c1=O (centres undefined)	-8%	1%	2	2%	3%	-1%
C[N+]1=C2CCCCCN2C(O)(c2ccccc2)C1 (centres undefined)	0%	-2%	1	-2%	14µM*	-12%
COc1ccc(-c2cc(-c3nnc(COC(=O)CC4CC5CCC4C5)o3)c3ccccc3n2)cc1OC (centres undefined)	-19%	35µM*	2	-5%	15%	-11%
O=[N+]([O-])c1ccccc1S(=O)(=O)N1CCN(CC2CC3C=CC2C3)CC1 (centres undefined)	17%	-10%	-2	2%	-3%	3%
CCn1cc(C=C2C(=O)c3ccccc3C2=O)c2ccccc21	-8%	-7%	108*	0%	-22%	1%
O=C(CN1C(=O)CSc2ncccc21)Nc1cccc(Cl)c1	10µM*	-4%	-2	u	x	0%
CCN(CC(=O)NC1CCS(=O)(=O)C1)C(C)C(=O)Nc1ccc(F)cc1 (centres undefined)	1%	-8%	0	6%	x	x
COc1cc(/C=C2\SC(=S)N(NC(=O)c3cccc(O)c3)C2=O)ccc1O	u	-15%	1	-15%	x	x
COc1ccc2c(c1OC)C(=O)N1C2SC(C)(C)[C@H]1C(=O)NC1CCCC1 (some centres undefined)	5%	32µM*	1	1%	x	-8%
CCc1nnc(NC(=O)CSc2nnc(-c3cc4ccccc4cc3O)n2CC)s1	-4%	0%	-2	-1%	-8%	2%
CC1Cc2cc(/C(O)=C3/C(=O)C(=O)N(Cc4ccncc4)C3c3ccc(N(C)C)cc3)ccc2O1 (centres undefined)	-10%	-9%	0	-2%	x	x
CC(=O)Nc1nc(CC(C)C)cc(-c2ccccc2)c1C#N	-15%	-1%	1	-1%	-2%	-1%
COC(=O)C1CSc2[nH]c(=O)sc2C1c1ccc(O)c(OC)c1 (centres undefined)	-9%	-7%	0	-5%	20µM*	3%
O=C(CCN1C(=O)/C(=C/c2ccc(Cl)cc2)SC1=S)Nc1cccc(C(=O)O)c1	-3%	-4%	1	3%	x	x
COc1ccc2c(c1)O[C@H](c1ccc3c(c1)OCO3)[C@@H](OC(=O)NC1CCCC1)C2=O	x	x	x	x	3%	x
COc1ccc(-n2nnc3c(SCC(=O)Nc4ccccc4F)ncnc32)cc1	-2%	-6%	0	5%	5%	0%
Cc1cc(C)nc(Nc2nc(C(N)Cc3ccccc3)cs2)n1 (centres undefined)	x	x	0	4.5µM*	x	x
O=C(O)c1cccc(-n2cccc2/C=C2/NC(=O)N(c3ccc(Cl)cc3)C2=O)c1	13%	8.9µM*	0	-6%	-8%	u
CCN(CC)C(=O)CSc1nc2c(c(-c3cccnc3)c1C#N)CCCC2	3%	-6%	-1	-1%	6%	-1%
SMILES	Vif-APOBEC3F blk	KAT2A inh	IL2 activator	Vif-APOBEC3G blk	GoLoco inh red	PKM2 activator
Cc1nnc(NC(=O)CSc2ccc(-c3cccnc3)nn2)s1	10%	2%	0	2%	5%	2.8µM*
Cc1ccc(S(=O)(=O)c2cn(Cc3ccccc3)c3cc(N4CCCC4)c(F)cc3c2=O)cc1	7%	-6%	x	-2%	x	x
Cc1ccc(-n2c(CCc3ccccc3)nnc2SCC(=O)NCc2ccccc2)cc1C	0%	-13%	-3	1%	-17%	-1%
CC(/C=N/NC(=O)CSc1nc2ccccc2n1C)=C\c1ccco1	-2%	-9%	2	u	7%	5µM*
O=C1OCCN1C(=O)[C@H]1[C@H](c2ccccc2)C(c2ccccc2)=NN1c1ccccc1	-4%	28µM*	0	-2%	-24%	x
O=c1[nH]c(=O)c2ncc(-c3ccc(Cl)cc3)nc2[nH]1	x	-7%	x	x	8%	2%
[N-]=C=C1C(=S)NC(=O)[C@H]([n+]2ccccc2)[C@H]1c1ccc(Cl)cc1	1%	11µM*	-2	1%	-30%	-19%
COc1ccccc1-n1cnnc1SCC(=O)N1CCN(S(=O)(=O)c2ccccc2)CC1	x	-3%	-1	-6%	-3%	16µM*
CCc1ccc(C(=O)NC(=S)Nc2ccc(N3CCOCC3)cc2)cc1	10µM*	-13%	-3	1%	7%	-7%
CN(C)c1c2ccccc2nc2c(F)c(F)c(F)c(F)c12	u	-9%	-1	u	7%	1%
COc1ccc(C(=O)c2sc3nc(C)cc(-c4cccs4)c3c2N)cc1OC	u	-10%	550*	u	6%	-6%
Cc1c(Cc2ccccc2)c(=O)oc2cc(OCC(=O)NC(Cc3ccc(Cl)cc3)C(=O)O)ccc12 (centres undefined)	-2%	u	1	2%	x	0%
CC(C)Oc1ccc(S(=O)(=O)N2CCCCC2)cc1NC(=O)CN1CCCC1c1cccs1 (centres undefined)	3%	-11%	-1	1%	x	x
C[C@H]1CN([C@@H](C)CO)C(=O)CCCn2cc(nn2)CO[C@@H]1CN(C)C(=O)OCc1ccccc1	x	x	0	4%	x	x
COc1ccccc1NC(=O)c1sc2ncn(CC(=O)Nc3ccccc3)c(=O)c2c1C	25µM*	-9%	2	-3%	x	2%
CCC(/C=C1\Sc2ccc(OC)cc2N1CC)=C\c1sc2ccc(OC)cc2[n+]1CCCS(=O)(=O)[O-]	2%	3%	-4	4%	-188%	-4%
Cc1ccc(O)c(NC(=O)c2cc(-c3ccccc3O)no2)c1	11µM*	-14%	x	u	x	x
O=C(CCC(=O)N1CCc2ccccc2C1)N1CCN(S(=O)(=O)c2ccccc2)CC1	-3%	3%	-2	-3%	1%	14%

From PubChem
